Most compounds without a hit are left out; they make up all but 2.9% or so of the library.
GLP1R inv ag = acts as inverse agonist at human GLP-1 receptor; HEK293 GLP-1R CRE-luciferase, luminescence, 24 h; GLP-1R form is constitutively active; P43220; AID 624417; Potency, µM (titrated, usually from 38.3 µM), hits mostly inhibitors; 1.6% of 410,000 active; note: nearly all actives have a fitted effect of over 55% in size
Target sequence (P43220 whole entry, looked up): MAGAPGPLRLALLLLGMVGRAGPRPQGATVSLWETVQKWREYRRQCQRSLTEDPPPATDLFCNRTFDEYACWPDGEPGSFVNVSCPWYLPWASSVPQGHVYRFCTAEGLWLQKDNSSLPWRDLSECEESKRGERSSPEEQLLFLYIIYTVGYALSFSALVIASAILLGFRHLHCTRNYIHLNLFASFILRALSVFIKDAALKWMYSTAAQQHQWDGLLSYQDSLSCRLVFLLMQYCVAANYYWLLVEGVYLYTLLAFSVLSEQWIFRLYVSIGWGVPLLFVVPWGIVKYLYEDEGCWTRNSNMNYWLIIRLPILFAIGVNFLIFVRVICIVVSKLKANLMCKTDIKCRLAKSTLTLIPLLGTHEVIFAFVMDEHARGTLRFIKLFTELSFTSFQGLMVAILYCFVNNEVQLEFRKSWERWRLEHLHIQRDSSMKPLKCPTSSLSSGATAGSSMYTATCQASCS
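Seeding at 200 cells/uL, 12 h culture, 24 hr compound treatment, then luciferase reagent and a luminescence read; cells are HEK293 stably expressing a constitutively active GLP-1R plus cAMP-responsive luciferase.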
GLP-1R agonist = activates the human GLP-1 receptor. HEK293 GLP-1R CRE-luciferase, luminescence, 4-6 h; cells express a hypersensitive GLP-1R form. Potency, µM (series often up to 45.6 µM), hits mostly activators. 0.007% of 380,000 active
ClpP mod = qHTS Assay for Activators of ClpP | ATP-dependent Clp protease proteolytic subunit (Bacillus subtilis (strain 168)), P80244 | purified B. subtilis ClpP, FRET peptide cleavage, 20 min | Potency, µM (top dose mostly 57.5 µM) | 1.9% of 340,000 active; active = well fitted falling curve with a large enough effect; inconclusive = small, poorly fitted or top-dose-only effect; inactive = no such curve, though single readings can be large or run the other way; note: the source files actives as falling curves though it sought activators and does not explain the sign; nearly all actives have a fitted effect of over 65% in size
Target sequence (P80244 whole entry, looked up): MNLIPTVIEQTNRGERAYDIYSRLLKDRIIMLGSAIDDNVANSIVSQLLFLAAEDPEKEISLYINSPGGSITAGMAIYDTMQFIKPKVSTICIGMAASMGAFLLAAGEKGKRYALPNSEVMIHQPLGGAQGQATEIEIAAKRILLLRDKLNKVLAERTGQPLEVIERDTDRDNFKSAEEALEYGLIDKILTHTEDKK
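ClpP 10 microg/mL final, pH 8 Tris/KCl buffer with BSA, glycerol, Tween-20; compound pinned in; FRET-FV substrate; RT 20 min; Ex320/Em430; ΔFRET vs ADEP 5.8 microM, DMSO, no enzyme.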
p53 reactivation = mutant p53 re-activation in reporter cells; AID 504706; 0.063% of 320,000 active; H1299 p53-A138V BP100-luciferase reporter, luminescence, 24 h; Potency, µM (titrated, usually from 92.2 µM), actives largely listed as activators; note: nearly all actives have a fitted effect of over 45% in size
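H1299 (p53-null), stable ts p53-A138V + BP100-Luc; 1000 cells/well, Opti-MEM/10% FBS; cpd 4 pt, 1:5; 24 h, 37 deg C, 5% CO2; detection reagent 10 min RT; luminescence.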
LDHA block = blocks human lactate dehydrogenase A; 0.15% of 480,000 active; P00338; activity change, % (values are at about 110 or 230 µM); AID 1347041; purified LDHA, NADH/diaphorase-resazurin fluorescence; stronger effect = lower value; in the data active = activity change below about -30%; inconclusive = mostly about -25% to -30%
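Human LDH5 (2 nM) was incubated with 0.06 mM NADH and 0.2 mM pyruvate for 5 min at room temperature in Tris pH 7.4. Remaining NADH was coupled through diaphorase/resazurin, and resorufin fluorescence was read at 0 and 20 min.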
HEK293 tox = cytotoxic in the GLP-1 receptor inverse agonist counter-screen | Potency, µM (series often up to 38.3 µM), most hits filed as inhibitors | 0.13% of 410,000 active | HEK293 cAMP-luciferase reporter cells, luminescence, 24 h;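 note: loss of luciferase light is scored as toxicity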
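Luminescence readout: signal drop marks cytotoxicity. Plated cells grew 12 h at 37 °C, 5% CO2, received 23 nL compound for 24 h, then got luciferase reagent, read after 12 min at RT.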
A number is an active result; – = inactive; ? = inconclusive; · = no result shown; [ ] = remark or other dose. Unless noted, calls come from the whole dose curve; as a rule, active = well fitted curve in the direction sought with a large enough effect; inconclusive = small, poorly fitted or top-dose-only effect, or another doubt; inactive = no such curve, though single readings can be large; an effect the other way counts as inactive or inconclusive.

SMILES	GLP1R inv ag	GLP-1R agonist	ClpP mod	p53 reactivation	LDHA block	HEK293 tox
CCCC1=Nc2cc(C(=O)NC3CCCCC3)ccc2Sc2ccc(C)cc21	0.79µM	·	–	·	–	?
O=C(COC(=O)c1cc2ccccc2cc1O)NCc1ccccc1	–	–	·	–	–	–
Cc1ccc(C)c(N2CCN(c3ccc(NC(=O)c4cccs4)cc3C(=O)O)CC2)c1	–	·	–	·	–	–
O=C(N/N=C\C=C\c1ccc([N+](=O)[O-])o1)c1cccs1	–	–	·	?	-30	–
CCCCc1ccc(NC(=O)CC(C)(C)C)cc1	11µM	–	–	?	–	–
CNc1oc(-c2cccs2)nc1C#N	–	–	–	–	–	–
COc1ccc(/C=C/C(=O)Nc2sc3c(c2C(N)=O)CCCC3)cc1	–	·	–	·	–	–
Cn1nc(C(F)(F)F)c(/C=N/OC(=O)c2ccccc2)c1SCc1ccccc1Cl	?	–	–	–	–	–
Cc1ccccc1OCC(=O)Nc1ccc(-c2nc3ncccc3o2)cc1	–	·	–	·	–	–
Cc1ccc(NC(=O)CNCCCN2CCOCC2)cc1S(=O)(=O)N1CCCCC1	?	–	–	–	-33	–
Cc1ccc(S(=O)(=O)N(CC(=O)N2CCc3ccccc3C2)c2ccc(Cl)c(Cl)c2)cc1	?	–	–	–	–	–[1.53 µM]
CC1=C(C(=O)Nc2ccccc2C(=O)NC2CCCCC2C)SCCO1 (centres undefined)	10µM	–	–	–	–	–
O=c1[nH]c2ccccc2cc1CN(c1ccccc1)S(=O)(=O)c1ccccc1	–	–	31.6µM	–	–	–
CCOC(=O)C(Cc1nc(OCc2ccccc2)cc(OCc2ccccc2)n1)=NO	?	–	–	·	–	–
O=C(Nc1cccc(Cl)c1)Nc1nnc([C@@H]2C[C@H](O)[C@@H](CO)O2)s1	?	–	–	·	–	–
CC(NCC(O)COC1CCC(C(C)(C)C)CC1)c1ccccc1 (centres undefined)	10µM	–	–	–	–	?
C[C@H](CO)N1C[C@H](C)[C@@H](CN(C)S(=O)(=O)c2ccc3ccccc3c2)OCc2cn(nn2)CCCC1=O	–	–	–	·	–	–
O=C(Nc1cccc(Cl)c1)Nc1cc(S(=O)(=O)N2CCCCC2)ccc1Cl	2.8µM	–	·	–	–	–
NC(=O)c1ccc(-c2ccc(Br)cc2)o1	–	–	28µM	?	–	–
O=C(Nc1ccc(F)cc1)N(Cc1cccs1)Cc1cc2cc3c(cc2[nH]c1=O)OCO3	–	–	32µM	–	–	–
CS(=O)(=O)Nc1ccc(C(=O)CSc2nnc(C3CC3)n2C2CC2)cc1	–	–	–	–	–	–
Cc1ccc2nc(-c3cccs3)c(Nc3c(C)cccc3C)n2c1	?	·	28.2µM	·	–	–
C=CCn1c(SCc2c(C)noc2C)nc2cc(C(=O)O)ccc2c1=O	–	–	–	–	–	–
CCc1ccc(C(=O)CN2C(=O)NC(C)(c3ccc(C)cc3)C2=O)cc1 (centres undefined)	?	–	–	–	–	–
Cn1c(=O)oc2cc(S(=O)(=O)NCCC(=O)N3CC=C(c4ccccc4)CC3)ccc21	–	–	–	–	–	–
SMILES	GLP1R inv ag	GLP-1R agonist	ClpP mod	p53 reactivation	LDHA block	HEK293 tox
Cc1ccc2c(Sc3ccc(Cl)cc3)c(C(=O)N3CCC(C)CC3)[nH]c2c1	10µM	·	–	·	–	–
Cc1ccc(C)c(N(C(=O)c2nsc(Cl)c2Cl)C(C(=O)NC2CCCC2)c2ccc(O)cc2)c1 (centres undefined)	5.62µM	–	–	–	–	–
C/C(=N/Nc1nc(-c2ccccc2)cc(-c2ccccc2)n1)c1ccc(N)cc1	·	·	·	32µM	·	·
COc1ccc(OCCCCn2c(C3CC(=O)N(c4cccc(Cl)c4)C3)nc3ccccc32)cc1 (centres undefined)	10µM	·	–	·	–	–
CCc1ccc(CNC(=O)c2ccc(CSc3nc4ccncc4n3Cc3ccccc3)cc2)cc1	?	·	31.6µM	·	–	–
Cc1ccc(NC(=O)C2OCCc3ccccc32)cc1Cl (centres undefined)	?	–	–	–	–	–
O=C(Cc1ccccc1)Nc1ccc2oc(-c3cccnc3)nc2c1	–	–	28µM	–	–	–
C=CCn1c(-c2ccoc2)n[nH]c1=S	–	–	32µM	–	–	–
COc1ccc(C2c3ccsc3CCN2C(=O)NC(C)(C)C)cc1 (centres undefined)	?	–	–	–	–	–
CCCCOc1ccc(CSC(=N)N)cc1Cl	?	–	·	–	–	?
CCOc1ccc(C2c3[nH]c4ccccc4c3CCN2C(=O)CSCc2ccc(F)cc2)cc1 (centres undefined)	2.8µM	·	–	·	–	–
O=C(NC1CCCCC1)c1ccc(OC2CCN(Cc3ccccn3)CC2)cc1	?	–	–	–	–	–
COCCNC(=S)N(CCc1c(C)[nH]c2ccc(Cl)cc12)Cc1cccs1	2.5µM	–	·	–	–	?
Cc1ccccc1NC(=O)c1cc(=O)c2ccc(C)c(C)c2o1	·	·	·	·	–	·
Cc1ccccc1C(=O)N/N=C/c1ccsc1C	–	–	–	?	–	–[1.53 µM]
CC1=C(c2ccc(Cl)cc2)S(=O)(=O)NC1=NCCCN1CCN(c2cc(C)ccc2C)CC1	?	·	–	·	–	–
C=CCSc1nc(C)cc(/C=C\c2ccccc2)c1C#N	–	–	28µM	–	–	–
CN(C)c1cccc(NC(=O)c2cccc3c(-c4ccc(F)c(F)c4)coc23)c1	?	–	22µM	·	–	–
CCn1c(=O)c2ccccc2n(Cc2cccc([N+](=O)[O-])c2)c1=O	–	–	·	–	-35	–
O=C(N/N=C/C=C/c1ccccc1[N+](=O)[O-])c1cccs1	–	–	–	–	–	–
CCNc1nc(-c2sc(NC(=O)C(C)(C)C)nc2C)c(-n2cc(-c3ccccc3)nn2)s1	10µM	–	?	·	–	?
CC(C)c1noc(CN2CCN(c3oc(-c4ccco4)nc3C#N)CC2)n1	·	·	·	·	–	·

Assay outcomes deposited in PubChem BioAssay by National Center for Advancing Translational Sciences (NCATS).
